Active and inactive are the calls of the source.

Consider five compounds from PubChem BioAssay.

Experiment [1] deals with Plasmodium falciparum Sir2 (PF13_0152, Sir2A). The experiment in a line: Plasmodium falciparum Sir2A binding compounds – biochemical, small-molecule microarray, 635 nm fluorescence, primary screen (AID 1098).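 Further: score merges spot fluorescence intensity with its signal-to-noise ratio.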 To be noted: fluorescence 635 nm, higher = more signal.
The nature of experiment [2]: probe aDKK1 binding to arrayed compounds – biochemical, biotinylated probe, 635/667 nm fluorescence, primary screen (AID 1099).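 Further: score merges 667nm spot fluorescence with signal to noise across triplicate slides.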 As to conditions: small-molecule microarray, higher = more signal.
The nature of experiment [3]: probe aCHRDL2 binding to arrayed compounds – biochemical, biotinylated probe, 635/667 nm fluorescence, primary screen (AID 1100). To be noted: small-molecule microarray, higher = more signal.
Experiment [4] can be described thus: change in splice reporter luminescence, either direction, cell-based, HEK293, spliceosome inhibition project, primary screen (AID 1101).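 Further: HEK293 cells carrying a splicing-competent luciferase reporter gene; test concentration not given here.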 To be noted: HEK293 splicing luciferase reporter, 24 h, higher = more signal, called active from +8 up or from −8 down. In general terms: In a reporter assay the amount or activity of a reporter protein is the signal.
Experiment [5] concerns the target Fibroblast growth factor 10 (Homo sapiens) (UniProt O15520). Put plainly: compounds binding fibroblast growth factor 10 – biochemical, small-molecule microarray, 635 nm fluorescence, primary screen (AID 1102). As to conditions: FGF10 binding, fluorescence 635 nm, higher = more signal.
Experiment [6] has as its system glycogen synthase kinase-3 (GSK3A per assay name; protocol says GSK3B). The experiment in a line: compounds binding glycogen synthase kinase-3 – biochemical, small-molecule microarray, 635 nm fluorescence, GSK3A, primary screen (AID 1103). Further: the record names both GSK3A and GSK3B. As to conditions: fluorescence 635 nm, higher = more signal.
In experiment [7] the target is Epidermal growth factor receptor (Homo sapiens) (UniProt P00533). The experiment in a line: compounds binding epidermal growth factor receptor – biochemical, small-molecule microarray, 635 nm fluorescence, primary screen (AID 1104).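 Further: score merges 667 nm emission intensity with spot signal to noise over triplicate slides.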 To be noted: EGFR binding, higher = more signal.
Experiment [8] addresses Follistatin-related protein 3 (Homo sapiens) (UniProt O95633). Put plainly: compounds binding follistatin-related protein 3 – biochemical, small-molecule microarray, 635 nm fluorescence, primary screen (AID 1105).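 Further: score merges emission near 667 nm and signal to noise per printed spot across three slides.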 To be noted: FSTL3 binding, higher = more signal.
The target in experiment [9] is Dickkopf-related protein 1 (Homo sapiens) (UniProt O94907). The experiment in a line: small molecules binding DKK1 protein – biochemical, small-molecule microarray, 635 nm fluorescence scan, primary screen (AID 1106).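 Further: score merges emission near 667 nm with signal to noise over three replicate slides.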 As to conditions: higher = more signal.
Experiment [10] relates to Inhibin beta A chain (activin A). The experiment in a line: small molecules binding activin A – biochemical, small-molecule microarray, 635 nm fluorescence scan, primary screen (AID 1107).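 Further: mouse activin A protein probed at 4.33 µg/mL on printed slides; score merges bound-protein fluorescence near 667 nm with spot signal-to-noise.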 As to conditions: INHBA, higher = more signal.
Experiment [11] concerns Human papillomavirus type 1a protein E7 (residues 44-93). The experiment in a line: small molecules binding HPV E7 44-93 – biochemical, small-molecule microarray, residues 44-93, 635 nm fluorescence, primary screen (AID 1108).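 Further: E7 fragment applied at 1 µg/mL in TBST for 1 h at 4 C; score combines spot fluorescence with its signal to noise ratio.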 As to conditions: fluorescence 635 nm, higher = more signal.
Experiment [12] is described as follows: hepatitis C replication reporter changes, two-sided – Huh7 cells, luciferase reporter, HCV replication inhibitor project, primary screen (AID 1109).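 Further: huh7 hepatoma cells harbouring a luciferase neomycin HCV replicon reporter; luciferase luminescence as measure of HCV replicon replication; test concentration not given here.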 To be noted: Huh7 HCV replicon luciferase reporter, 48 h; higher = more signal.
For experiment [13], the target named is Left-right determination factor 2 (Homo sapiens) (UniProt O00292). The experiment in a line: small molecules binding LEFTY2 protein – biochemical, small-molecule microarray, 635 nm fluorescence scan, primary screen (AID 1110). As to conditions: higher = more signal.
Experiment [14] deals with Calmodulin-1 (Homo sapiens) (UniProt P0DP23). The experiment in a line: small molecules binding calmodulin-1 with EGTA – biochemical, small-molecule microarray, Cy5-labelled CALM1, profiling panel (AID 1111).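 Further: labelled calmodulin applied in Tris saline Tween buffer holding calcium plus EGTA and DTT.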 To be noted: Cy5-CALM1 binding fluorescence, higher = more signal.
Experiment [15] shares this target. Put plainly: small molecules binding Ca-loaded calmodulin-1 – biochemical, small-molecule microarray, Cy5-labelled CALM1, plus calcium, artefact control for SMM control-protein annotation, profiling panel (AID 1112).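 Further: score merges spot fluorescence with signal to noise from triplicate slides.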 To be noted: Cy5-CALM1 binding fluorescence, higher = more signal.
Experiment [16] can be described thus: probe aWnt5a binding to arrayed compounds – biochemical, biotinylated probe, 635/667 nm fluorescence, primary screen (AID 1113).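 Further: score merges 667 nm fluorescence intensity with signal-to-noise per printed feature.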 As to conditions: small-molecule microarray, higher = more signal.
Experiment [17] is described as follows: probe aShh binding to arrayed compounds – biochemical, biotinylated probe, 635/667 nm fluorescence, primary screen (AID 1114).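 Further: probe is biotin-labelled aShh protein from a stem cell growth factor screen; measures binding of labelled protein to compounds printed on the slide; score merges feature fluorescence at 667 nm with signal-to-noise.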 As to conditions: small-molecule microarray, higher = more signal.
A short description of experiment [18]: probe aNog binding to arrayed compounds – biochemical, biotinylated probe, 635/667 nm fluorescence, primary screen (AID 1115).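 Further: probe is biotinylated aNog protein used at 0.15 µg/mL for 1 h at 4 C; z-score combines 667 nm fluorescence of each spot with its signal to noise.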 As to conditions: small-molecule microarray, higher = more signal.
The target of experiment [19] is Torsin-1A-interacting protein 1 (Homo sapiens) (UniProt Q5JTV8). The experiment in a line: compound microarray binding of lysate hLAP1 – cell lysate, small-molecule microarray, COS7 lysate, 635/667 nm fluorescence, primary screen (AID 1116). To be noted: 635 nm fluorescence, higher = more signal.
The target of experiment [20] is Alpha-bungarotoxin (Bungarus multicinctus) (UniProt P60615). The experiment in a line: compounds binding labelled alpha-BTX control protein – biochemical, small-molecule microarray, Alexa647 label, 635/667 nm fluorescence, artefact control for SMM control protein annotation, profiling panel (AID 1117). As to conditions: alpha-BTX-A647 binding fluorescence, higher = more signal.
Alpha-bungarotoxin (Bungarus multicinctus), sequence (P60615 whole entry, looked up): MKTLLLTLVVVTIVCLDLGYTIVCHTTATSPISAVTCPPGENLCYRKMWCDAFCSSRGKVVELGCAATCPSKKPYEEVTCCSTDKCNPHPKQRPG

Left-right determination factor 2 (Homo sapiens), sequence (O00292 whole entry, looked up): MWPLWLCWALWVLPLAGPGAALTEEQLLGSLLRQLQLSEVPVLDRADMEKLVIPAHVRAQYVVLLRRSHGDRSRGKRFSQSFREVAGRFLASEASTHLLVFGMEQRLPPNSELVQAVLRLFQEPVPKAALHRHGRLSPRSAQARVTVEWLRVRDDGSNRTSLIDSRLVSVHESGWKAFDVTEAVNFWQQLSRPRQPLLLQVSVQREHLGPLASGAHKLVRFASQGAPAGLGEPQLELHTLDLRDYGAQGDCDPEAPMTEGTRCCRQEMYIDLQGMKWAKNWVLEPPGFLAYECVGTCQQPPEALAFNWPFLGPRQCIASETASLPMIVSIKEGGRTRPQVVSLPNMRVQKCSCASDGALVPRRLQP
Dickkopf-related protein 1 (Homo sapiens), sequence (O94907 whole entry, looked up): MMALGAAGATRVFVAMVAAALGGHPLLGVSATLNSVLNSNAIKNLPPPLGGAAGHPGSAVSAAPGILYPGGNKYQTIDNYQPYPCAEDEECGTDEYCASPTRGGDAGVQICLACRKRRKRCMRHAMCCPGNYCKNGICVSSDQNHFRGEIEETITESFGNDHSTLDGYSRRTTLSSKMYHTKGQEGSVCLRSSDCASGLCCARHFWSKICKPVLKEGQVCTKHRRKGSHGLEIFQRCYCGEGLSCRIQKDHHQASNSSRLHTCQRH
Epidermal growth factor receptor (Homo sapiens), sequence (P00533 whole entry, looked up): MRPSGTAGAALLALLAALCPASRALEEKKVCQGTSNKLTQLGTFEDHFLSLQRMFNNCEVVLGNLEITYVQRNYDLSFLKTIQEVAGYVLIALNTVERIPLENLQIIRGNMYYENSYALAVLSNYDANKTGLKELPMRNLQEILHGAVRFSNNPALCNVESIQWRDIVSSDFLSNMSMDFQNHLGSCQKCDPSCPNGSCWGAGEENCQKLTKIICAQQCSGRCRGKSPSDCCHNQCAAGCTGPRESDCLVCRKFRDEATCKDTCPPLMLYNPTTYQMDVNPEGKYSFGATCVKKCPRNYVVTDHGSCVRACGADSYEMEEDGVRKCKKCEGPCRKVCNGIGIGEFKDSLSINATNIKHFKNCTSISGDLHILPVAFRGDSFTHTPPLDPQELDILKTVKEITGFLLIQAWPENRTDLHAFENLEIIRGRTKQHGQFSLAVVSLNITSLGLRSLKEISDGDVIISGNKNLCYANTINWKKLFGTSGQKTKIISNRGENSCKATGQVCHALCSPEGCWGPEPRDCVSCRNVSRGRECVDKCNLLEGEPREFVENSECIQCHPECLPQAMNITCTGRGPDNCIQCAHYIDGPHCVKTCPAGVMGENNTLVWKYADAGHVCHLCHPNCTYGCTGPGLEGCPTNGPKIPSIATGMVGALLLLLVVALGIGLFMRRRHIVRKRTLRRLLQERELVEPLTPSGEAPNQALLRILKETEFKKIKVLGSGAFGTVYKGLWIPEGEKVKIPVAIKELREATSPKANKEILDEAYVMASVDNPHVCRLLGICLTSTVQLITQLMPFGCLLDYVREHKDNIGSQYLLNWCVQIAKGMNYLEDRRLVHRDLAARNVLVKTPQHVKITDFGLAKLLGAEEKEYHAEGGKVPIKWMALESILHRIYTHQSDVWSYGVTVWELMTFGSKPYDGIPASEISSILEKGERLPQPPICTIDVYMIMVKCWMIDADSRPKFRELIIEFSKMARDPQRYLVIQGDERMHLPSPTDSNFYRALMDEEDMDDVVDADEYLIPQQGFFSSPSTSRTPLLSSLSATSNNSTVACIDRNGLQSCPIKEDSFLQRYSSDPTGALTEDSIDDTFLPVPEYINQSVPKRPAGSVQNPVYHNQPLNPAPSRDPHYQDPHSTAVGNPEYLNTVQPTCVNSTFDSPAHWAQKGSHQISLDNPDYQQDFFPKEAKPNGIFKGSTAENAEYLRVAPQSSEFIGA
Fibroblast growth factor 10 (Homo sapiens), sequence (O15520 whole entry, looked up): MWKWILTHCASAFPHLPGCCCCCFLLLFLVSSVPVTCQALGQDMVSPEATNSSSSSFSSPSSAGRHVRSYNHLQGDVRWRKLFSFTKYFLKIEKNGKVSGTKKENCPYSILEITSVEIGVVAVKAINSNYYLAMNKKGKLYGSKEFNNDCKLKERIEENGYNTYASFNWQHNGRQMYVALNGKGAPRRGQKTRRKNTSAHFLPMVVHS
Torsin-1A-interacting protein 1 (Homo sapiens), sequence (Q5JTV8 whole entry, looked up): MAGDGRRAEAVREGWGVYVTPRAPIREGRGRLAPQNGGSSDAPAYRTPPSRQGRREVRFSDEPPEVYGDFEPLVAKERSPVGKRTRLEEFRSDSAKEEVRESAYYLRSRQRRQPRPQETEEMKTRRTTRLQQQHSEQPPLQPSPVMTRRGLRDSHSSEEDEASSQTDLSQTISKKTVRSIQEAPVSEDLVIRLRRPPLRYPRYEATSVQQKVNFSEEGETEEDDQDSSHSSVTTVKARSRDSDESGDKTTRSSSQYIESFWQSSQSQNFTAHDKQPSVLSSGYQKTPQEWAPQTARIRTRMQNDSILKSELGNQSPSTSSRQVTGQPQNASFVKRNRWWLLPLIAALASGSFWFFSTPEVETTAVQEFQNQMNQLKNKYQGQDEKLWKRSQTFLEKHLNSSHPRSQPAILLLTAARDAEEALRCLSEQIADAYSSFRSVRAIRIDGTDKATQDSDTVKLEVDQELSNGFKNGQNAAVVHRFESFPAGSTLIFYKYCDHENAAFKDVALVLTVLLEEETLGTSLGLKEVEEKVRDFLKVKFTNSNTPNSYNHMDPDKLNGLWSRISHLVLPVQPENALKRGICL
Follistatin-related protein 3 (Homo sapiens), sequence (O95633 whole entry, looked up): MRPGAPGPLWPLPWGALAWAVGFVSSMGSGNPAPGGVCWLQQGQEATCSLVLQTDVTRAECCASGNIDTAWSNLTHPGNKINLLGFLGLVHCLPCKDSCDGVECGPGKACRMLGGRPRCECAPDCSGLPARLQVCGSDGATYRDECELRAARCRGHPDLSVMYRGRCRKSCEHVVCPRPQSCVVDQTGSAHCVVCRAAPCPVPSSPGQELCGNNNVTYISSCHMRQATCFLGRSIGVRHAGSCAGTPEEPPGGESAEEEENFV

Turning to `CC(C)OC(=O)C=C1C[C@@H](c2ccc(C#N)cc2)O[C@@H](c2ccc(C#N)cc2)O1`, the composite z-score amounted to 1.07 in experiment [1]; 0.738 in [2]; 0.407 in experiment [3]; 1.44 in experiment [5]; 1.29 in experiment [6]; 0.87 in experiment [7]. The composite z-score in experiment [8] was 1.4; in experiment [9] it was 0.189; in experiment [10], -0.106; in experiment [11], 1.45; in experiment [13], 0.701; in [14], 0.857. Further, the composite z-score in [15] came to 0.621; in experiment [16] it was 0.178; in experiment [17], 0.0875; in [18] it was 0.229; in [19], 1.22; in [20], 1.09. Moreover, the values for the z-score in experiment [4] and in experiment [12] were -0.159 (inactive) and -2.19, respectively.

In the case of `O=C1O[C@@H](c2ccccc2)[C@@H](c2ccccc2)N2[C@@H](c3ccc(OCCO)cc3)[C@]3(C(=O)Nc4ccccc43)[C@@H](C(=O)N3CCN(c4ncccn4)CC3)[C@H]12`, the composite z-score was 1.4 in experiment [1]; 0.556 in experiment [2]; -0.0223 in experiment [3]; 0.69 in [5]; 1.22 in experiment [6]; 0.774 in [7]. Also, the composite z-score in experiment [8] is 1.23; in [9] it was 0.886; in experiment [10] it was 0.38; in experiment [11], 1.35; in experiment [13] it was 0.773; in experiment [14] it was 0.0357. For the same compound, the composite z-score is -0.355 in [15]; -0.0685 in experiment [16]; 0.0044 in [17]; 0.751 in experiment [18]; 0.96 in [19]; 1.53 in [20]. For the same compound, the z-score in [4] is -0.0125 (inactive); in experiment [12], -2.4.

Consider `CCCCCN1CC=CC23O[C@@H]4C=CCOC(=O)[C@@H]4[C@H]2C(=O)N(C(CO)C(C)C)[C@@H]3C1=O` (stereo not given in full), for which the composite z-score in experiment [1] was 0.745; in [2] it was -0.183; in experiment [3], 0.0134; in experiment [5] it was -0.512; in experiment [6], -0.786; in experiment [7], -1.07. The composite z-score was -0.472 in experiment [8]; -0.426 in experiment [9]; 0.712 in [10]; -0.516 in experiment [11]; -0.518 in experiment [13]; -0.385 in experiment [14]. In addition, the composite z-score in experiment [15] was -1.07; in experiment [16], -0.176; in experiment [17], -0.276; in experiment [18], -0.254; in experiment [19] it was -0.0843; in experiment [20], -0.257. In addition, the z-score in experiment [4] was 0.253 (inactive); in [12] it was 0.245.

For `COC(=O)C1(C)C=C2C(=C(c3ccccc3)C(=O)C2C)CN1` (stereo not given), the composite z-score was 0.537 in experiment [1]; 1.14 in [2]; 1.22 in experiment [3]; -0.174 in experiment [5]; -0.824 in experiment [6]; -0.709 in [7]. Moreover, the composite z-score was -1.29 in experiment [8]; -1.16 in [9]; 1.45 in experiment [10]; -1.06 in experiment [11]; -1.3 in experiment [13]; 0.29 in experiment [14]. In addition, the composite z-score in experiment [15] was -0.0125; in [16], -0.034; in experiment [17] it was -0.119; in [18], 1.74; in experiment [19], 1.72; in experiment [20] it was -0.422. For the same compound, the z-score was 1.21 (inactive) in experiment [4] and -0.546 in experiment [12].

As to `COC(=O)CC=C[C@H](C)[C@H](CO)NS(=O)(=O)c1ccc(C)cc1`, the composite z-score is 0.227 in experiment [1]; -0.397 in experiment [2]; -0.707 in experiment [3]; 0.62 in experiment [5]; 0.252 in [6]; 0.573 in [7]. The composite z-score is 0.48 in experiment [8]; 0.987 in experiment [9]; -0.273 in experiment [10]; 0.144 in experiment [11]; 0.703 in experiment [13]; -0.756 in [14]. Moreover, the composite z-score in experiment [15] is -0.624; in experiment [16], -0.124; in experiment [17], -0.117; in [18], -0.0094; in experiment [19], 0.729; in experiment [20] it was 0.219. In addition, the z-score was 0.636 (inactive) in experiment [4] and -0.763 in [12].
